Test results published in the supplement of paper PMC10037445.
Over roughly 2,900 compounds, “NF-kB SEAP reporter activity, fold change vs agonist alone” has its median near 0.99; the highest 2% begin near 2.6. Shown is part of a subset that was picked to be rich in the highest values.

Assays:
[1] = tested on: RAW-Dual; assay: NF-kB SEAP reporter activity, fold change vs agonist alone; cytotoxicity flag (confluency mask): not cytotoxic; higher = enhanced NF-kB activity
Outline: (§1)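 After 50 nL of library stock was delivered by pin tool to RAW-Dual macrophages (50,000 cells/well, DMEM, 384-well plates), a PRR agonist was added 1 h later and the plates were kept at 37 °C, 5% CO2. Twenty hours later, IRF was read from supernatant by QuantiLuc luminescence and NF-κB by QuantiBlue absorbance at 620 nm. Reporter activity is stated as fold change over agonist-alone wells. Wells with IncuCyte confluency under 70% of agonist controls in both mask sets were counted as cytotoxic.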

[2] = tested on: RAW-Dual; assay: NF-kB SEAP reporter activity, fold change vs agonist alone; higher = enhanced NF-kB activity; conditions: library stock concentration (final ~1000-fold dilution): 10 mM
Outline: as §1

[3] = tested on: RAW-Dual; assay: NF-kB SEAP reporter activity, fold change vs agonist alone; cytotoxicity flag (confluency mask): cytotoxic (confluency <70% of control); higher = enhanced NF-kB activity
Outline: as §1

[4] = agonist: ODN 1826 (TLR9) 0.5 ug/mL
[5] = agonist: Pam2CSK4 (TLR2/6) 0.1 ug/mL
[6] = agonist: Pam3CSK4 (TLR2/1) 0.1 ug/mL
[7] = cytotoxicity flag (confluency mask): not cytotoxic, agonist: Imiquimod (TLR7) […]
[8] = cytotoxicity flag (confluency mask): not cytotoxic, agonist: MPLA (TLR4) […]

## Cl.Nc1ccn(C2OC(CO)C(O)C2O)c(=O)n1 (configuration not stated) (library stock concentration (final ~1000-fold dilution): 10 mM)
[1]; agonist: LPS (TLR4) 0.1 ug/mL
  NF-kB SEAP reporter activity: 0.959
[1]; [4]
  NF-kB SEAP reporter activity: 1.65
[1]; [5]
  NF-kB SEAP reporter activity: 1.16
[1]; [6]
  NF-kB SEAP reporter activity: 1.35

## Cl.Nc1ccn(C2OC(CO)C(O)C2O)c(=O)n1 (configuration not stated)
[2]; [7]
  NF-kB SEAP reporter activity: 1.72
[2]; [8]
  NF-kB SEAP reporter activity: 1.42

## C=C1CC[C@@H]2[C@](C)(CO)[C@H](O)CC[C@@]2(C)[C@@H]1/C=C/C1=CCOC1=O
[2]; [7]
  NF-kB SEAP reporter activity: 0.706
[2]; [8]
  NF-kB SEAP reporter activity: 0.901

## C=C1CC[C@@H]2[C@](C)(CO)[C@H](O)CC[C@@]2(C)[C@@H]1/C=C/C1=CCOC1=O (library stock concentration (final ~1000-fold dilution): 10 mM)
[1]; agonist: LPS (TLR4) 0.1 ug/mL
  NF-kB SEAP reporter activity: 0.755
[1]; [4]
  NF-kB SEAP reporter activity: 0.721
[1]; [5]
  NF-kB SEAP reporter activity: 0.5
[1]; [6]
  NF-kB SEAP reporter activity: 0.597

## Cl.Cl.O=c1cc(CN2CCOCC2)occ1OCCCCCSc1ccnc2cc(C(F)(F)F)ccc12
[2]; cytotoxicity flag (confluency mask): cytotoxic (confluency <70% of control), agonist: Imiquimod (TLR7) […]
  NF-kB SEAP reporter activity: 0.953
[2]; cytotoxicity flag (confluency mask): cytotoxic (confluency <70% of control), agonist: MPLA (TLR4) […]
  NF-kB SEAP reporter activity: 0.895

## Cl.Cl.O=c1cc(CN2CCOCC2)occ1OCCCCCSc1ccnc2cc(C(F)(F)F)ccc12 (library stock concentration (final ~1000-fold dilution): 10 mM)
[3]; agonist: LPS (TLR4) 0.1 ug/mL
  NF-kB SEAP reporter activity: 0.81
[3]; [4]
  NF-kB SEAP reporter activity: 0.603
[3]; [5]
  NF-kB SEAP reporter activity: 0.59
[3]; [6]
  NF-kB SEAP reporter activity: 0.529

## Nc1ncnc2[nH]nc(Nc3ccc(F)cc3)c12 (library stock concentration (final ~1000-fold dilution): 10 mM)
[1]; agonist: LPS (TLR4) 0.1 ug/mL
  NF-kB SEAP reporter activity: 6.5
[1]; [4]
  NF-kB SEAP reporter activity: 1.43
[1]; [5]
  NF-kB SEAP reporter activity: 0.872
[1]; [6]
  NF-kB SEAP reporter activity: 1.26

## Nc1ncnc2[nH]nc(Nc3ccc(F)cc3)c12
[2]; [7]
  NF-kB SEAP reporter activity: 1.13
[2]; [8]
  NF-kB SEAP reporter activity: 2.6

## Fc1ccc(CNc2ncnc3ccc(F)cc23)cc1
[2]; [7]
  NF-kB SEAP reporter activity: 0.988
[2]; [8]
  NF-kB SEAP reporter activity: 1.47

## Fc1ccc(CNc2ncnc3ccc(F)cc23)cc1 (library stock concentration (final ~1000-fold dilution): 10 mM)
[1]; agonist: LPS (TLR4) 0.1 ug/mL
  NF-kB SEAP reporter activity: 2.47
[1]; [4]
  NF-kB SEAP reporter activity: 1.19
[1]; [5]
  NF-kB SEAP reporter activity: 1.06
[1]; [6]
  NF-kB SEAP reporter activity: 1.25

## COc1cc2c(cc1Cc1cccc(Cl)c1F)c(=O)c(C(=O)O)cn2C(CO)C(C)C (configuration not stated)
[2]; [7]
  NF-kB SEAP reporter activity: 1.06
[2]; [8]
  NF-kB SEAP reporter activity: 1.17

## COc1cc2c(cc1Cc1cccc(Cl)c1F)c(=O)c(C(=O)O)cn2C(CO)C(C)C (configuration not stated) (library stock concentration (final ~1000-fold dilution): 10 mM)
[1]; agonist: LPS (TLR4) 0.1 ug/mL
  NF-kB SEAP reporter activity: 1.45
[1]; [4]
  NF-kB SEAP reporter activity: 1.08
[1]; [5]
  NF-kB SEAP reporter activity: 0.664
[1]; [6]
  NF-kB SEAP reporter activity: 0.625

## O=C1c2ccc(O)cc2C(=O)c2ccc(O)cc21 (library stock concentration (final ~1000-fold dilution): 10 mM)
[1]; agonist: LPS (TLR4) 0.1 ug/mL
  NF-kB SEAP reporter activity: 1.38
[1]; [4]
  NF-kB SEAP reporter activity: 1.04
[1]; [5]
  NF-kB SEAP reporter activity: 1.32
[1]; [6]
  NF-kB SEAP reporter activity: 1.16

## O=C1c2ccc(O)cc2C(=O)c2ccc(O)cc21
[2]; [8]
  NF-kB SEAP reporter activity: 1.26

## Nc1nc(F)nc2c1ncn2C1OC(COP(=O)(O)O)C(O)C1O (configuration not stated)
[2]; [7]
  NF-kB SEAP reporter activity: 0.903
[2]; [8]
  NF-kB SEAP reporter activity: 1.03

## Nc1nc(F)nc2c1ncn2C1OC(COP(=O)(O)O)C(O)C1O (configuration not stated) (library stock concentration (final ~1000-fold dilution): 10 mM)
[1]; agonist: LPS (TLR4) 0.1 ug/mL
  NF-kB SEAP reporter activity: 1.14
[1]; [4]
  NF-kB SEAP reporter activity: 1.01
[1]; [5]
  NF-kB SEAP reporter activity: 1
[1]; [6]
  NF-kB SEAP reporter activity: 1.15
